Measured values reported in PubChem BioAssay.
Unmarked numbers belong to inactive results. This is one part of the list. The source made the active and inactive calls. Rule as the data show it, unless noted: active = inhibition above about 42%; inactive = the rest.

Assays:
[1] = biological target: Nuclear receptor coactivator 3 (Homo sapiens) (UniProt Q9Y6Q9); assay: NCOA3 GAL4-fusion reporter inhibition – cell-based, luminescence, quadruplicate, confirmation (AID 588792;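 active = mean inhibition over 43.08%, the solvent-only control mean plus 3 SD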;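 also: 0% = DMSO treated cells and 100% = gossypol at 36 µM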); conditions: HEK293 GAL4-SRC3 luciferase reporter, at 3.6 µM, active compounds read high
Chain of Nuclear receptor coactivator 3 (Homo sapiens) (Q9Y6Q9 whole entry, looked up, the tested form may be a part): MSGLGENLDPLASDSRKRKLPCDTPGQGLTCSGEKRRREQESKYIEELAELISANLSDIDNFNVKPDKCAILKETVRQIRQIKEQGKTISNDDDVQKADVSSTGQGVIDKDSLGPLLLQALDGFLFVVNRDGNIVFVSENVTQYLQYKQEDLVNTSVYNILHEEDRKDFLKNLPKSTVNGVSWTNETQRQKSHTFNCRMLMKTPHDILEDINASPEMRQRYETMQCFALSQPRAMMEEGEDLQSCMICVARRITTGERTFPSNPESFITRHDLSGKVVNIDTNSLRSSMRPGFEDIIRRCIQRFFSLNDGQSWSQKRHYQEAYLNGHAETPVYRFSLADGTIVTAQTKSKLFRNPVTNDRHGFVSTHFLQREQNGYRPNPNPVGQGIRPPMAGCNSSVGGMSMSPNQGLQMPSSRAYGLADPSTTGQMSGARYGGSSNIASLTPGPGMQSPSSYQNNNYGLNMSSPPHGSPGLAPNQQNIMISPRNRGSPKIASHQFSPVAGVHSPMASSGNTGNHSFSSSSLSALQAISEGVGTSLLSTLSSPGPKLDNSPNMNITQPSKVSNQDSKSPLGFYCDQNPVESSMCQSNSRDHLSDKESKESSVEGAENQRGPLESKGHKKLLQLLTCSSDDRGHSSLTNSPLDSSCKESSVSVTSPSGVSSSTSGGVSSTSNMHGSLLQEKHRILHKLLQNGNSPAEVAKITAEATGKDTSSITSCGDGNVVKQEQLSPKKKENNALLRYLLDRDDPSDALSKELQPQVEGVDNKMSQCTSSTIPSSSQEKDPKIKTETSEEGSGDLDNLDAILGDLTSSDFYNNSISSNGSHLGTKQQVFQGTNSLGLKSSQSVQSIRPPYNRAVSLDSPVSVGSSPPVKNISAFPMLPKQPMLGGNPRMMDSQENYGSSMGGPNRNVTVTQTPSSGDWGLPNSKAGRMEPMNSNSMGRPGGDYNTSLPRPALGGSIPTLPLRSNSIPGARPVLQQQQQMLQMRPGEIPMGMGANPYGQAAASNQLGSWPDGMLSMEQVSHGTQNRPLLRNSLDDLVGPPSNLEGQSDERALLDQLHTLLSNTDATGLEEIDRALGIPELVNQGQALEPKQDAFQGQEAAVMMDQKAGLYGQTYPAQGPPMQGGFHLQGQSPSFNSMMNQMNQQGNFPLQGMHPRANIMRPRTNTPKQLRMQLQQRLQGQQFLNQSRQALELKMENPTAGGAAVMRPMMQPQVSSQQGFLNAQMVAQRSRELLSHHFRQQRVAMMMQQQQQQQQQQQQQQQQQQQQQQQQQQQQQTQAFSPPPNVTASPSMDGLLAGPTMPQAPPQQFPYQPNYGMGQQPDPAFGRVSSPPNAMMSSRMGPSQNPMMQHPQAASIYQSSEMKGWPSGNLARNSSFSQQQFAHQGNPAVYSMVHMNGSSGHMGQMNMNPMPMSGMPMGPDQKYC

[2] = system: transactivating tegument protein VP16 (Human herpesvirus 1), Gal4-VP16 luciferase reporter; assay: repression of VP16-driven luciferase reporter – cell-based, luminescence, high throughput, counter-screen for SRC3 inhibitor project (AID 588794; in the data active = inhibition above about 30%); conditions: mammalian cells, at 3.6 µM, active compounds read high
[3] = biological target: Nuclear receptor coactivator 1 (Homo sapiens) (UniProt Q15788); assay: NCOA1 GAL4-fusion reporter inhibition – cell-based, luminescence, quadruplicate, confirmation (AID 588820;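 active = mean inhibition above 46.68%, the untreated control wells mean plus 3 SD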;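 also: 0% = DMSO wells and 100% = gossypol 36 µM treated wells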); conditions: HEK293 GAL4-SRC1 luciferase reporter, at 3.6 µM, active compounds read high
Chain of Nuclear receptor coactivator 1 (Homo sapiens) (Q15788 whole entry, looked up, the tested form may be a part): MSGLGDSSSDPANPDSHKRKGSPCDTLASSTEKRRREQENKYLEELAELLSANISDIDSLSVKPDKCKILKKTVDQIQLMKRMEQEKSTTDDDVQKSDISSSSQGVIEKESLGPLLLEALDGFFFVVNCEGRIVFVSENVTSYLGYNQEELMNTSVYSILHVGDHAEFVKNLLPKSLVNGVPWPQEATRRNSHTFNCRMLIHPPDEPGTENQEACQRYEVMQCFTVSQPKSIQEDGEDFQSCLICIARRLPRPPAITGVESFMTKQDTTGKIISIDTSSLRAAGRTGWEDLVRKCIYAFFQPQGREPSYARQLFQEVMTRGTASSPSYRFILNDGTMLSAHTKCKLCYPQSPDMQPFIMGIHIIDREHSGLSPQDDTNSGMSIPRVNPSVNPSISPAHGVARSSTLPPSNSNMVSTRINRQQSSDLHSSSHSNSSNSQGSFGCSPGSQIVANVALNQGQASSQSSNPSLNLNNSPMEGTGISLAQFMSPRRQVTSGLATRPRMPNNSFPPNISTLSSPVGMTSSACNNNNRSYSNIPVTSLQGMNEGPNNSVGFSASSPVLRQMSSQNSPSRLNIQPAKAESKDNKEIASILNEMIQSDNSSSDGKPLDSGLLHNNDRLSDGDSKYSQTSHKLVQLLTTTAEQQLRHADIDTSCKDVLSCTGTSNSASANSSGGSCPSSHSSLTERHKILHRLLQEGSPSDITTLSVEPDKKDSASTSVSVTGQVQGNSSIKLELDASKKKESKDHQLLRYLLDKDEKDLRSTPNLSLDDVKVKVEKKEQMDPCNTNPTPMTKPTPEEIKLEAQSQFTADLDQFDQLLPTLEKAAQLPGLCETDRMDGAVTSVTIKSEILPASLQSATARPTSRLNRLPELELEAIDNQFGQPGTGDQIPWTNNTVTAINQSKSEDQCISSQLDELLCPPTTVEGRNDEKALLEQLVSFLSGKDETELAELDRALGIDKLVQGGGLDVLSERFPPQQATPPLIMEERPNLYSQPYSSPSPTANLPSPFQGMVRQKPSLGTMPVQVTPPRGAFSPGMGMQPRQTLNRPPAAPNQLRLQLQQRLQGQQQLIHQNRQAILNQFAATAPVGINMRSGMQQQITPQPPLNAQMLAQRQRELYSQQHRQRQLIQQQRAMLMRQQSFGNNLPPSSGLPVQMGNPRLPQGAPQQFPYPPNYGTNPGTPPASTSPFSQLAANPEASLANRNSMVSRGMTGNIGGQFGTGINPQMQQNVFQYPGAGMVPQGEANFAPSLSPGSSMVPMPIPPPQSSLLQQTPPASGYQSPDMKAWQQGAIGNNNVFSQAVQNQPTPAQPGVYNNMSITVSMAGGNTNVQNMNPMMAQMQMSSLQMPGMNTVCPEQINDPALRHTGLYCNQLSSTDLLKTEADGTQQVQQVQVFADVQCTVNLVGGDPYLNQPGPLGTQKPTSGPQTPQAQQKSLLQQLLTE

[4] = repression of VP16-driven luciferase reporter – cell-based, luminescence, high throughput, counter-screen for SRC1 inhibitor project (AID 588824; in the data active = inhibition above about 25%); conditions: cell-based VP16 transactivation luciferase luminescence; at 3.6 µM; active compounds read high
[5] = StAR promoter reporter inhibitors, counter-screen for LRH-1 inverse agonist project, cell-based, luminescence, high throughput (AID 651611; in the data active = inhibition above about 28%); conditions: StAR promoter luciferase reporter counterscreen, at 3.6 µM, active compounds read high
[6] = biological target: Nuclear receptor subfamily 5 group A member 2 (Homo sapiens) (UniProt O00482); assay: NR5A2 activity suppression in reporter cells – cell-based, luminescence, confirmation (AID 651613); conditions: cell-based LRH-1 luciferase reporter, inverse agonism; at 3.6 µM; active compounds read high;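 also: HEK293T cells co-transfected with LRH-1 and StAR promoter luciferase reporter; 0% = vehicle wells and 100% = parental cells lacking receptor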
Chain of Nuclear receptor subfamily 5 group A member 2 (Homo sapiens) (O00482 whole entry, looked up): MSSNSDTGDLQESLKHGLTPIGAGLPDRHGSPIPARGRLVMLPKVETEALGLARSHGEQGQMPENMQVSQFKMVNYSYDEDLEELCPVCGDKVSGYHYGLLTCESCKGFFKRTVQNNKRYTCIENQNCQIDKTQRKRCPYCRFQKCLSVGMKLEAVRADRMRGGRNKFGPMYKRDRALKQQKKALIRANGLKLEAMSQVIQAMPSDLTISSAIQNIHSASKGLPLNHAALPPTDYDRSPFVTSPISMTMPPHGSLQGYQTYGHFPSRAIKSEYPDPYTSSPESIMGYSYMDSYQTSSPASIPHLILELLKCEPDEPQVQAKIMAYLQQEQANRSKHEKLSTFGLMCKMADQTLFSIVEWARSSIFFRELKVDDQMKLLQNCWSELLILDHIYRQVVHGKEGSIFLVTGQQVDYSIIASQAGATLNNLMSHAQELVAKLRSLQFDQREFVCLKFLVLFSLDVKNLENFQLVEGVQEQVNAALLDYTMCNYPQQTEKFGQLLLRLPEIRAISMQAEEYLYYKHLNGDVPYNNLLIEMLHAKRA

[7] = biological target: Steroidogenic factor 1 (Homo sapiens) (UniProt Q13285); assay: inverse agonism at SF1 nuclear receptor – cell-based, luminescence, high throughput, counter-screen for LRH-1 inverse agonist project (AID 651614; in the data active = inhibition above about 44%;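 also: cells cotransfected with StAR promoter reporter and SF1 expression vector; 0% = vehicle on cells with receptor and 100% = vehicle on cells lacking receptor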); conditions: cell-based SF1 luciferase reporter, at 3.6 µM, active compounds read high
Chain of Steroidogenic factor 1 (Homo sapiens) (Q13285 whole entry, looked up, the tested form may be a part): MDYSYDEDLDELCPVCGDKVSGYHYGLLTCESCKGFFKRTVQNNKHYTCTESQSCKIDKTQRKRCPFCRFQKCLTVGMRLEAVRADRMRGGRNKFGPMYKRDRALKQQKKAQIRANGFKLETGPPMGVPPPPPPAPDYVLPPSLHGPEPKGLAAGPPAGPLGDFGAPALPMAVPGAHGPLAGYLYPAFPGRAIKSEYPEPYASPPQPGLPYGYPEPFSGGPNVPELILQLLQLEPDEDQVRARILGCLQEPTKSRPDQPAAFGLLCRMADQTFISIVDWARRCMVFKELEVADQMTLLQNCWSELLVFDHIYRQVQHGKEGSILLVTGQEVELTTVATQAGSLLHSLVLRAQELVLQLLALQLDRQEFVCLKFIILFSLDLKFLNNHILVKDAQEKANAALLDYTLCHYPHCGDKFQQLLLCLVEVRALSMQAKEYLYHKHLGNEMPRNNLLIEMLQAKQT

[8] = compounds suppressing VP16-driven luciferase signal – cell-based, luminescence, high throughput, counter-screen for LRH-1 inverse agonist project (AID 651615; in the data active = inhibition above about 33%); conditions: Gal4-VP16 luciferase reporter cells, at 3.6 µM, active compounds read high
[9] = reduced OD of V66 E. coli with T4 gene 2 phage – absorbance, RecBCD inhibitor project, confirmation (AID 651982;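 active = mean inhibition over triplicates exceeding the hit threshold derived in the original primary screen, cut at about 11% in these data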); conditions: E. coli V66 + T4 2- phage, growth OD; at 11.9 µM; active compounds read high
[10] = bacterial growth inhibition – absorbance, high throughput, counter-screen for RecBCD inhibitor project (AID 651983; in the data active = inhibition above about 20%;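 also: E. coli strain V66 grown with compound alone and no phage infection; 0% = bacteria with DMSO vehicle only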); conditions: E. coli viability, absorbance (OD) growth; at 11.9 µM; active compounds read high
[11] = reduced optical density, T4-challenged addAB+ bacteria – absorbance, E. coli V3065, T4 phage, counter-screen for RecBCD inhibitor project, confirmation (AID 651984;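 active = mean inhibition above the solvent-only control wells' mean plus 3 SD, cut at about 22% in these data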;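 also: higher means less bacterial growth from phage killing when AddAB is blocked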); conditions: E. coli expressing H. pylori AddAB + T4 phage, OD growth; at 11.9 µM; active compounds read high; gene 2 mutant T4, recBCD-deleted host

SMILES | inhibition [1] | inhibition [2] | inhibition [3] | inhibition [4] | inhibition [5] | inhibition [6] | inhibition [7] | inhibition [8] | inhibition [9] | inhibition [10] | inhibition [11]
Cc1ccc2ccc3ccc(C)nc3c2n1 | 42.1% | 70.6% (active) | 44.8% | 68.2% (active) | 77.2% (active) | 85.8% (active) | 87.4% (active) | 68.9% (active) |  |  | 
CCC1(O)C(=O)OCc2c1cc1n(c2=O)Cc2cc3c(N)cccc3nc2-1 (configuration not stated) | 89.6% (active) | 77.9% (active) | 54.4% (active) | 71.3% (active) | 83.6% (active) | 104% (active) | 92.1% (active) | 79.6% (active) |  |  | 
CCCC(=O)NC(c1ccc(Cl)cc1)c1ccc2cccnc2c1O (configuration not stated) | 31% | 28% | 15.5% | 40.2% (active) | 71.8% (active) | 83.3% (active) | 74.9% (active) | 74.8% (active) |  |  | 
COc1ccc2cc3cc(C(=O)Nc4cc(OC)c(OC)c(OC)c4)oc3nc2c1 | 37.1% | 33.5% (active) | 9.93% | 46.1% (active) | 71% (active) | 55.1% (active) | 74.7% (active) | 56.5% (active) |  |  | 
NC(=O)c1cccc(-c2cnc(N)c(C(=O)c3cccnc3)n2)c1 | 76.7% (active) | 49.5% (active) | 65.9% (active) | 48.5% (active) | 59.9% (active) | 72.6% (active) | 67.2% (active) | 72.7% (active) |  |  | 
Cc1ccc(-n2c(-c3ccc(Br)cc3)c[n+]3c2CCc2ccc4cccnc4c2-3)cc1 | 89.4% (active) | 86.1% (active) | 74.8% (active) | 87.5% (active) | 83.8% (active) | 111% (active) | 95.8% (active) | 96.3% (active) |  |  | 
Nc1nc2c(nnn2C2CC(O)C(CO)O2)c(=O)[nH]1 (configuration not stated) | 78.7% (active) | 13.7% | 13.6% | 3.11% | 51.8% (active) | 53.9% (active) | 44.1% (active) | 9.15% |  |  | 
CCCCCn1c2c(c(=N)c3ccccc31)CCC2 | 45.1% (active) | 61.1% (active) | 32% | 60% (active) | 44.3% (active) | 108% (active) | 83% (active) | 90.9% (active) |  |  | 
CCCOC(c1ccccc1)(c1ccc(C(F)(F)F)cc1)C(Oc1nc(C)cc(C)n1)C(=O)O (configuration not stated) | 51.2% (active) | 67% (active) | 51.6% (active) | 68.1% (active) | 75.5% (active) | 96.3% (active) | 90.2% (active) | 75.5% (active) |  |  | 
CCCCCC[n+]1ccccc1/C=C/c1ccc(N(C)C)cc1 | 89.5% (active) | 88.2% (active) | 64% (active) | 86.2% (active) | 81.5% (active) | 110% (active) | 94.8% (active) | 94.7% (active) |  |  | 
Cc1cc(OCc2nc(N)nc(N)c2-c2ccc(Cl)c(Cl)c2)ccc1[N+](=O)[O-] | 52.2% (active) | 30.6% (active) | 71.3% (active) | 30.1% (active) | 70.7% (active) | 69.5% (active) | 63.5% (active) | 42% (active) |  |  | 
Nc1ncn([C@@H]2O[C@H](CO)[C@@H](O)[C@H]2O)c(=O)n1 | 76.7% (active) | 57.1% (active) | -17.7% | 45.7% (active) | 69.6% (active) | 90.2% (active) | 82.3% (active) | 80.9% (active) |  |  | 
Cc1cc([N+](=O)[O-])nn1Cc1ccc(C(=O)N/N=C/c2ccc(O)cc2O)cc1 | 54.5% (active) | 63.4% (active) | 48.5% (active) | 66.9% (active) | 80.8% (active) | 97% (active) | 88.1% (active) | 87.9% (active) |  |  | 
COc1ccccc1-n1cc([C@@H]2C[C@H]3CN(c4ccccc4)C(=O)[C@]34CCCN24)cn1 | 53.1% (active) | 38% (active) | 26.6% | 47.4% (active) | 36.2% (active) | 57.8% (active) | 19.5% | 69.6% (active) |  |  | 
COc1ccc(NC(=O)c2cc(-c3cc(Cl)ccc3OC)n[nH]2)cc1OC | 27.4% | 51.2% (active) | 19.2% | 44% (active) | 38.9% (active) | 47.8% (active) | 61.2% (active) | 57.8% (active) |  |  | 
COc1ccc(C(=O)Nc2nnc(Cc3cccs3)s2)cc1OC | 19% | 54.2% (active) | -3.67% | 52.5% (active) | 51.5% (active) | 70.7% (active) | 66.1% (active) | 72.3% (active) |  |  | 
CC1(C)CC(N2CCCC2)=CC(=[N+]2CCCCCC2)C1 | 23% | 49.5% (active) | -16.2% | 52.1% (active) | 0.24% | 95% (active) | 61.3% (active) | 60.9% (active) |  |  | 
O=C(NN=Cc1ccccc1O)NN=Cc1ccccc1O | 48.5% (active) | 80% (active) | 24.6% | 77.1% (active) | 69.9% (active) | 97.3% (active) | 86.7% (active) | 81.8% (active) | 1.25% | 2.69% | 6.88%
